# Experimental data: the supplement of paper PMC4894684
# Counter-ions that a name gives are not always drawn. ± gives the standard deviation of the averaged measurements.
# System: Toxoplasma gondii RH (in HFF)
# Assay: parasite growth relative to the screen mean (all compounds = 100%); higher = less inhibition of parasite growth
# Conditions: 5 µM; 72 h; oxygen 21 %
# Outline: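 Library compounds, held as 10 mM DMSO stocks, were pinned to 5 µM final onto confluent human foreskin fibroblasts in 96-well plates. The cells were infected within 2 h with RH β-Gal–GFP Toxoplasma (MOI 1:5), grown 72 h at 21% O2, and assayed for parasite number by CPRG β-Gal using in-plate standard curves. Growth is reported relative to the screen mean, in which all compounds = 100%, averaged over two screens, and CellTiter-Blue checked uninfected host-cell viability.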
row,SMILES,parasite growth [%]
1,C[C@@H]1C[C@H]2[C@@H]3CCC4=CC(=O)C=C[C@]4(C)[C@@]3(F)[C@@H](O)C[C@]2(C)[C@@]1(O)C(=O)CO [Dexamethasone],141 ± 12
2,CN(C)CCCSC(=N)N [Dimaprit dihydrochloride],73.36 ± 0.62
3,C=CCNC(=O)c1cc([N+](=O)[O-])cc2c(=O)[nH]c(Nc3ccc(Cl)c(Cl)c3)nc12,89.6 ± 4.6
4,COc1ccc(CCN(C)CCCN2CCc3cc(OC)c(OC)cc3CC2=O)cc1OC [Zatebradine hydrochloride],103 ± 1.8
5,O=C(O)c1cc(=O)c2ccccc2[nH]1 [Kynurenic acid],123 ± 18
6,COCCOC(=O)C1=C(C)NC(C)=C(C(=O)OC(C)C)C1c1cccc([N+](=O)[O-])c1 (centres undefined) [Nimodipine],117 ± 13
7,COc1cc2nc(N3CCN(C(=O)C4CCCO4)CC3)nc(N)c2cc1OC (centres undefined) [Terazosin hydrochloride],122 ± 12
8,c1ccc2oc(C3=NCCN3)cc2c1 [2-BFI hydrochloride],109 ± 12
9,Cc1nc2sccn2c(=O)c1CCN1CCC(=C(c2ccc(F)cc2)c2ccc(F)cc2)CC1 [Ritanserin],123 ± 15
10,CC[C@H](CO)Nc1nc(Nc2cccc(-c3ccccn3)c2)c2ncn(C(C)C)c2n1 [(R)-DRF053 dihydrochloride],32.4 ± 16
11,CC(C(O)c1ccc(O)cc1)N1CCC(Cc2ccccc2)CC1 (centres undefined) [Ifenprodil hemitartrate],116 ± 4.3
12,CCc1nn(CCCN2CCN(c3cccc(Cl)c3)CC2)c(=O)n1CCOc1ccccc1 [Nefazodone hydrochloride],139 ± 7.4
13,CCCn1c(=O)c2[nH]c(C3CCCC3)nc2n(CCC)c1=O,103 ± 7
14,CN1CCN(CCc2ccc(Cl)c(Cl)c2)CC1 [BD 1063 dihydrochloride],50.9 ± 5.6
15,CC1=C(/C=C/C(C)=C/C=C/C(C)=C/C(=O)O)C(C)(C)CCC1 [Retinoic acid],85 ± 12
16,O=C(O)/C=C/c1ccc(Cn2ccnc2)cc1 [Ozagrel hydrochloride],119 ± 3.2
17,FC(F)(F)c1ccc(/C=C/c2nc(COc3ccc(CCCCn4ccnn4)cc3)co2)cc1,36 ± 14
18,CC(C)Oc1ccc2c(=O)c3cc(C(=O)O)ccc3oc2c1,81.9 ± 15
19,Cc1cccc(C)c1OCC(C)N (centres undefined) [Mexiletine hydrochloride],141.59 ± 0.025
20,NS(=O)(=O)Cc1noc2ccccc12 [Zonisamide],131 ± 2.2
21,O=C1c2ccccc2C(Cc2ccnc(F)c2)(Cc2ccnc(F)c2)c2ccccc21,102 ± 14
22,C[N+](C)(C)CC[N+]1(C)Cc2c(Cl)c(Cl)c(Cl)c(Cl)c2C1 [Chlorisondamine diiodide],168 ± 14
23,COc1cc2c(cc1OC)-c1cc3nc4ccccc4nc3n1C(C)(C)C2,< 0
24,COc1ccc(C2CC(c3c(O)cc(C)oc3=O)=NCCS2)c(OC)c1 (centres undefined),69.6 ± 9.3
